# Bioassay records (PubChem BioAssay)
# An excerpt weighted towards active compounds, which were near 9.9% of everything screened.
# Tau fluor cs – counter-screen for tau fibril formation inhibitors; 280,000 compounds, 0.93% hits; AID 1463; tau K18 P301L Alexa594 fluorescence, heparin fibrillization; Potency, µM (top dose mostly 57.7 µM), for inactives: at the highest dose activity change, negative = decrease; active = well fitted curve in the direction sought with a large enough effect; inconclusive = small, poorly fitted or top-dose-only effect, or another doubt; inactive = no such curve, though single readings can be large; an effect the other way counts as inactive or inconclusive; also: nearly all actives have a fitted effect of over 55% in size
#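 Human tau K18 P301L (15 uM unlabeled, 0.24 uM Alexa 594-labeled) in 100 mM sodium acetate pH 7 with 20 uM heparin, 6 hr at 37 C. ThT 30 uM added, 1 hr ambient; Alexa 594 FP and total fluorescence read at 555/632 nm.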
# ALDH1A1 inh – inhibitors of human aldehyde dehydrogenase 1A1. P00352. Purified ALDH1A1, NADH fluorescence, propionaldehyde substrate. Potency, µM (series often up to 75.3 µM), inactives show at the top dose activity, negative = inhibition, usual class: inhibitors. 220,000 compounds, 7.3% hits. AID 1030;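 also: plate controls were no enzyme wells and a reference inhibitor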
# JMJD2E inh – inhibitors of human JMJD2E histone demethylase. JMJD2E catalytic domain, FDH-coupled NADH fluorescence (FDH is formaldehyde dehydrogenase). B2RXH2. Potency, µM (doses to about 57.1 µM), inactives show top-dose activity change, negative = inhibition, usual class: inhibitors. 230,000 compounds, 1.6% hits;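 also: 0% = wells with enzyme and -100% = buffer wells without enzyme; nearly all actives have a fitted effect of over 50% in size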
# Target sequence (B2RXH2 1-337 limits assumed): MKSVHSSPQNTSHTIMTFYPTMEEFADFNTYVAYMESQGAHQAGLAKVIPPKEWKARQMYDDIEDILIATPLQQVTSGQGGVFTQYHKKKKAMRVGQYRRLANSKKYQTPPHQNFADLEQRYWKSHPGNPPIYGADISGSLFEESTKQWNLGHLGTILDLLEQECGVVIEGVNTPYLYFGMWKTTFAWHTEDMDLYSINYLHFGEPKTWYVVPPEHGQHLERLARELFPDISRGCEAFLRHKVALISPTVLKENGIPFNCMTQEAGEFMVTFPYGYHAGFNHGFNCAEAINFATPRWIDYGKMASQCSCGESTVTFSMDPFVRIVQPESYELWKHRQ
# Tau ThT inhib – blocks human tau fibril formation measured by thioflavin T. P10636. recombinant tau K18 P301L, heparin-induced fibrillization, ThT fluorescence. Potency, µM (highest dose often 57.4 µM), without a hit: at the top dose activity, negative = inhibition, most hits filed as inhibitors. 270,000 compounds, 2.1% hits. AID 1460; active = well fitted curve in the direction sought with a large enough effect; inconclusive = small, poorly fitted or top-dose-only effect, or another doubt; inactive = no such curve, though single readings can be large; an effect the other way counts as inactive or inconclusive; also: nearly all actives have a fitted effect of over 55% in size
# Target sequence (P10636 561-689 P618L limits assumed): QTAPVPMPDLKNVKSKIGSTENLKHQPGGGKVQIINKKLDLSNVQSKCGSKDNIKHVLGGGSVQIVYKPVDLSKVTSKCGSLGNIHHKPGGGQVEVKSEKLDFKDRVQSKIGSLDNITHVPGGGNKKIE
#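 ThT emission at 510 nm, taken 1 hr after adding 30 uM dye, quantifies aggregates formed when 20 uM heparin acts on human tau K18 P301L for 6 hr at 37 C.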
# Tau FP inhib – blocks human tau fibril formation measured by polarization. P10636. K18 P301L tau heparin fibrillization, Alexa594 FP, 6 h. Potency, µM (highest dose often 57.7 µM), for inactives: at the highest dose activity, negative = inhibition, hits mostly inhibitors. 280,000 compounds, 0.39% hits. AID 1468; active = well fitted curve in the direction sought with a large enough effect; inconclusive = small, poorly fitted or top-dose-only effect, or another doubt; inactive = no such curve, though single readings can be large; an effect the other way counts as inactive or inconclusive; also: nearly all actives have a fitted effect of over 55% in size
#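 Heparin (20 uM) drove fibril formation of recombinant tau K18 P301L, 15 uM unlabeled with 0.24 uM Alexa 594 label, for 6 hr at 37 C in 100 mM sodium acetate pH 7. Fluorescence polarization (555/632 nm) read 1 hr after 30 uM ThT.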
# HPGD inh – HPGD (human) dehydrogenase inhibition. 150,000 compounds, 4.3% hits. purified HPGD, NADH fluorescence kinetic, PGE2 substrate. Potency, µM, without a hit: at the top dose activity change, negative = inhibition, usual class: inhibitors
# Target sequence (P15428 whole entry, looked up): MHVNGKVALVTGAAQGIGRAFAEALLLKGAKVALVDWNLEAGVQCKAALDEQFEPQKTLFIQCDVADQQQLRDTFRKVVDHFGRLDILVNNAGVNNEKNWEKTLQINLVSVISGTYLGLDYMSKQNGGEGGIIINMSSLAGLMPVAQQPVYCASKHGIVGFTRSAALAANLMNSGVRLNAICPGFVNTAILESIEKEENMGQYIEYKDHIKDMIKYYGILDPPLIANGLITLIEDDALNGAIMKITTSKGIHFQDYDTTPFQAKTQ
#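 NADH formation kinetics: reaction with 30 uM PGE2 and 1 mM NAD+ (final), 20 nM enzyme, Tris-HCl pH 8 with Tween 20, after 15 min compound preincubation at room temperature. Fluorescence change, last versus first of five reads.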
# Active calls of the source: *; i = inactive; ? = inconclusive; / = no result shown; [ ] = remark or other dose. Unless noted, calls follow the shape of the dose curve; as a rule, active = well fitted inhibition curve with a large enough effect (not every such curve was filed as active); inconclusive = small, poorly fitted or top-dose-only effect, or another doubt; inactive = no such curve, though single readings can be large or run the other way. Unless noted, % is scaled to controls: 0 for no effect and ±100 for the full control effect; potency is read from the fitted curve at half-maximal effect.
SMILES,Tau fluor cs,ALDH1A1 inh,JMJD2E inh,Tau ThT inhib,Tau FP inhib,HPGD inh
COc1ccc(CCN2C(=O)c3cccc4cccc(c34)C2=O)cc1OC,-5.1%,10.4%,-3.0%,-4.7%,0.6%,-7.3%
COc1ccccc1N1CCN(C(=O)c2cc(-c3cccc(Cl)c3)on2)CC1,-20.9%,20µM*,3.8%,?,16.6%,-14.9%
Cc1cccc(C)c1NC(=O)COc1ccc2c(C)c(Cc3ccccc3)c(=O)oc2c1,-12.3%,?,?,1.8%,0.6%,/
COc1ccc(N=C2C(=O)Nc3c(C)cccc32)cc1,-13.7%,14.1µM*,-2.8%,?,-14.2%,-0.1%
O=c1[nH][nH]c(=S)n1-c1ccccc1C(F)(F)F,-3.1%,/,6.31µM*,?,-6.0%,/
FC(F)(F)c1nc2cc3nc4ccccc4[nH]c3cc2n1,-29.8%,/,-17.9%,5.01µM*,?,/
CCc1ccc(N=c2c([N+](=O)[O-])nn(-c3ccc4c(c3)OCCO4)n2O)cc1,?,-13.8%,-24.2%,11.2µM*,11.3%,/
CCOc1ccc(N2C(=O)/C(=C\c3ccc(OC)c(O)c3)S(=O)(=O)C2c2cccc([N+](=O)[O-])c2)cc1 (centres undefined),-15.5%,-17.3%,1.3%,-1.8%,11.6%,/
COc1ccc(CCNC(=O)COC(=O)c2cc(OC)c(OC)cc2OC)cc1OC,4.4%,3.7%,12.0%,-2.1%,1.7%,/
O=C(O)CCCN1C(=O)/C(=C/C=C/c2ccco2)SC1=S,0.6%,/,-0.1%,3.16µM*,?,/
Cc1nc(-c2ccc(S(=O)(=O)N(Cc3ccccc3)C(C)C)cc2)co1,-27.4%,/,/,-13.6%,6.8%,/
Clc1ccc(-n2c(SC/C=C/c3ccccc3)nnc2-c2cccnc2)cc1,-10.7%,?,6.8%,?,0.1%,-11.8%
O=c1c2ccccc2n(Cc2ccccc2F)c(=O)n1-c1cccc(F)c1,-12.1%,/,/,-5.0%,-6.2%,/
CC(=O)c1cccc(NC(=O)Nc2ccc(C(=O)N3CCCC3)cc2)c1,-12.0%,14.1µM*,1.3%,-17.4%,-14.8%,1.12µM*
COC(=O)c1cc(NC(=O)c2cc(C)oc2C)cc(C(=O)OC)c1,-22.3%,25.1µM*,-2.2%,?,10.9%,-21.0%
CC1(C)O[C@H]2C[C@@H]3[C@H]4CCC5=CC(=O)C=C[C@]5(C)[C@@]4(F)[C@@H](O)C[C@]3(C)[C@]2(C(=O)CO)O1,-2.6%,3.5%,/,-4.8%,4.0%,-11.7%
O=C(CSc1nc2ccccc2s1)NNC(=S)Nc1ccccc1,6.5%,8.91µM*,-4.1%,6.4%,1.1%,?
CCOc1ccc(/C=C/C(=O)c2cc(Br)ccc(=O)c2O)cc1,?,?,31.6µM*,4.47µM*,?,?
CCCN(C(=O)c1c(C)oc2ncn(CC(C)C)c(=O)c12)c1ccccc1C,-18.5%,/,/,-13.6%,-7.5%,/
CC[n+]1c(C=C2C=C(C)OC(C)=C2)sc2ccccc21,2.5%,?,-7.2%,25.1µM*,1.2%,/
CC(=O)NC1C(=O)N=C(SCC(=O)NC2CCCCC2)NC1=O (centres undefined),-10.5%,?,3.8%,-14.1%,-4.3%,-5.6%
Cc1ccc(-c2nc3cnccn3c2Nc2c(C)cccc2C)o1,-18.5%,?,2.1%,?,?,?
CCCCC(c1nnnn1C1CCCC1)N1CCN(C(=O)c2ccco2)CC1 (centres undefined),-2.1%,11.2µM*,-1.5%,-9.1%,-3.0%,-6.4%
Cc1c(C(=O)NCc2ccc3c(c2)OCO3)oc2ccc(S(=O)(=O)N3CCCC3)cc12,-21.7%,?,35.5µM*,-9.7%,7.6%,?
O=C(NCc1ccco1)c1ccc2c(c1)C(=O)N(Cc1ccccc1)C2=O,-22.0%,12.6µM*,1.0%,-14.2%,-11.1%,-25.8%
SMILES,Tau fluor cs,ALDH1A1 inh,JMJD2E inh,Tau ThT inhib,Tau FP inhib,HPGD inh
COc1cc(NC(=O)CCNS(=O)(=O)c2ccc3c(c2)CCC(=O)N3)cc(OC)c1,-18.4%,-16.9%,-2.3%,-17.3%,3.7%,-11.9%
Cc1ccc(Nc2ncc(C(=O)N3CCN(c4ccc(F)cc4)CC3)c3ccccc23)cc1Cl,?,/,/,-1.6%,-12.4%,/
COc1ccc(C2=NN(C(N)=S)C(c3ccco3)C2)cc1 (centres undefined),-24.4%,17.8µM*,?,?,-6.3%,/
COc1cccc(-n2c(C)c3c(OC)cccc(=O)c3c2C)c1,-25.9%,?,-22.4%,25.1µM*,?,/
Cc1cccc(N2C(=O)CC(Sc3nc(C)cc(C)n3)C2=O)c1 (centres undefined),-6.9%,?,4.8%,-12.6%,-9.7%,-26.3%
CC(C)(C)C(=O)NCCN1CCN(C(=O)C(C)(C)C)CC1,5.3%,-1.5%,6.8%,0.4%,0.8%,-4.6%
CN(c1cccc(Cl)c1)S(=O)(=O)c1cccc(C(=O)Nc2nc3ccccc3[nH]2)c1,?,5.5%,?,0.2%,-9.7%,-29.3%
CCOC(=O)C1=C(CSc2nc3c(cc2C#N)CN(C)CC3)OC(N)=C(C#N)C1c1ccncc1 (centres undefined),-27.4%,?,?,?,?,-26.8%
O=C(Nc1nc2c(F)cc(F)cc2s1)c1ccc(S(=O)(=O)N2CCc3ccccc32)cc1,-21.3%,/,/,-2.4%,14.1µM*,/
O=C(/C=C/Nc1ccccc1)c1ccccc1,-4.7%,?,0.6%,-1.1%,3.9%,-13.6%
O=C1NC(=O)C2(COC(c3ccccc3Cl)OC2)S1 (centres undefined),4.4%,-5.4%,7.3%,2.9%,1.6%,-10.1%
COC(=O)[C@@H]1O[C@@H](c2c(OC)c(OC)c(C)c(OC)c2OC)[C@H](C)[C@@H](O)[C@@H]1C,-2.9%[11.6 µM],-0.4%[13.5 µM],/,-4.8%[11.5 µM],-1.4%[11.6 µM],/
CC1(C#CC[N+]2(C)CCCCC2)CCC2C(O1)c1ccccc1OC2(C)C (centres undefined),-5.0%,31.6µM*,?,-7.5%,4.7%,/
CS(=O)(=O)N1N=C(c2ccco2)CC1c1ccc(Cl)cc1Cl (centres undefined),-5.1%,?,-3.3%,-9.6%,3.5%,/
COc1ccc(NC(=O)Nc2cccs2)cc1Cl,10µM*[quencher],-12.3%,?,?,?,/
COc1cc(NC(=O)c2ccco2)c(OC)cc1NC(=O)Nc1cccc(Cl)c1,12.6µM*[quencher],4.1%,i,?,9.1%,-12.2%
Nc1nc(-c2c[nH]c3ccccc23)cs1,15.8µM*[quencher],7.94µM*,?,15.8µM*,?,-20.7%
CCOc1ccc(OCC)c(NC(=O)C2CCN(S(=O)(=O)c3ccc(Br)s3)CC2)c1,-13.7%,/,/,-0.7%,-6.0%,/
O=C(CSc1n[nH]c(-c2cccs2)n1)N1CCCc2ccccc21,-5.8%,-2.6%,-2.2%,-5.7%,-1.3%,6.31µM*
O=C(O)c1ccc(NC(=S)NC(NC(=O)c2ccco2)C(Cl)(Cl)Cl)cc1 (centres undefined),-10.5%,39.8µM*,1.8%,-0.8%,-1.7%,-13.6%
COc1ccccc1/C=C/C(=O)Nc1ccc2c(c1)OCCO2,?,?,-8.5%,?,3.1%,-8.3%
